{"source": "PubChem BioAssay AID720542", "about": "(National Center for Advancing Translational Sciences (NCATS), 2013)", "note": "Screen size: about 360,000 compounds; about 740 (0.21%) were called active. Roughly 2% stayed inconclusive and do not appear here. Calls come from the whole dose curve; as a rule, active = well fitted inhibition curve with a large enough effect; inconclusive = small, poorly fitted or top-dose-only effect; inactive = no such curve, though single readings can be large or run the other way. Only a selection was taken, and actives are over-represented in it overall. Potency is the fitted concentration of half-maximal effect.", "data": [{"system": "Plasmodium falciparum AMA1 (3D7) - RON2 peptide interaction", "assay": "qHTS for Inhibitors of AMA1-RON; Towards Development of Antimalarial Drug Lead: Primary Screen; note: nearly all actives have a fitted effect of over 45% in size;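 for activity change, negative = inhibition: 0% = vehicle wells and -100% = peptide control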", "conditions": "AlphaScreen AMA1-biotinylated RON2 peptide binding; series mostly up to 58.2 µM; activity change, negative = inhibition: at the top concentration", "source_text": "Plasmodium, the causative agent of malaria, is one of the world's deadliest parasitic diseases. Currently there is no vaccine available and there is widespread resistance to common anti-malarial drugs. This warrants novel, alternative approaches for developing improved therapy. During infection, one such essential interaction is between two parasite proteins, the apical membrane antigen1 (AMA1) that is translocated onto the merozoite surface and the rhoptry neck protein 2 (RON2), which is transferred to the red blood cells (RBC) membrane during invasion (Besteiro et.al., 2009). Recently, the Miller lab has shown that the interaction between AMA1 and RON2 is essential for junction formation of the parasite with the host cell (Srinivasan et.al., 2011). The binding of the RON2 peptide to the hydrophobic pocket in AMA triggers the formation of the moving junction which provides a firm anchor for the parasite to pull itself into the RBC using its actin-myosin motor; an irreversible step that commits the parasite for invasion. Only one AMA1 and RON2 genes exists in Plasmodium and there are no alternate pathways. Moreover, the region corresponding to RON2 peptide is conserved in all P. falciparum isolates for which sequences are available. The key residues in the AMA1 hydrophobic pocket that binds RON2 are also conserved and indicate a functional constraint governing this essential step in invasion since a short RON2 peptide (RON2L) corresponding to the binding region on AMA1 is sufficient to compete with the native RON2 protein and inhibits invasion (Tonkin et.al, 2011). Therefore, developing small molecule inhibitors of this interaction offers a promising target opening a new arena for anti-malarial therapeutics drug design.\nIn collaboration with the Miller lab, a quantitative High Throughput Screen using the AlphScreen technology was developed using a recombinant his-tagged AMA1 and a biotinylated RON2 peptide. This fluorescent screen was assayed against the NIH Molecular Libraries Small Molecule Repository (MLSMR). Inhibition of this protein-protein interaction is the desired outcome of this assay. However, due the limitations of this AlphaScreen assay, a large number of artifacts were observed. An AlphaScreen counterscreen was run to identify the true inhibitors, triage compound activity, and weed out false positives.\nNIH Chemical Genomics Center [NCGC]\nNIH Molecular Libraries Probe Centers Network [MLPCN]\nAssay Submitter (PI): Louis Miller, National Institute of Allergy and Infectious Disease (NIAID)\nTwo microliters of his-tagged AMA1 3D7 allele protein (final concentration 25 nM) was dispensed into a 1,536-well assay plate. Small molecules and positive control peptides were pin-transferred (23 nL or 46 nL) via Kalypsys pin-tool equipped with a 1,536-pin array, resulting in final compound and peptide concentration ranges of 91.5 nM - 57.2 µM, and 15.6 nM - 2.00 µM, respectively. Unlabeled RON2 peptide or R1 peptide ([…]) that specifically binds the 3D7 AMA1 was used as a positive control that inhibited the binding of RON2L to AMA1. After 15 minutes incubation, 1 uL of biotinylated RON2 peptide (final concentration 25 nM) or buffer were dispensed and the assay plate was incubated for an additional 30 minutes at room temperature and protected from light. This was followed by an addition of 1 uL mixture of donor and acceptor beads (10 ug/mL final concentrations for each). The plates were incubated for 30 min at room temperature and read using the EnVision(R) plate reader (PerkinElmer). Maximum inhibition response was normalized to the positive control signal while no inhibition response was normalized to the DMSO treated wells.", "values": [{"smiles": "COC(=O)c1ccc2ccccc2c1OC1OC(CO)C(O)C(O)C1NC(C)=O", "note": "(stereo unspecified)", "activity change, negative = inhibition": "6.75% (inactive)"}, {"smiles": "CCOC(=O)CC(SP1(=S)OCC2(CCCCO2)C(C2CCCCO2)O1)C(=O)OCC", "note": "(stereo unspecified)", "activity change, negative = inhibition": "11.3% (inactive)"}, {"smiles": "CCN(c1ccc(NC(=O)COC(=O)CCc2nc3ccccc3n2-c2ccccc2)cc1)C(C)C", "Potency": "10 µM (active)"}, {"smiles": "Cc1cc(NC(=O)CSc2nnc(-c3ccc(Cl)s3)o2)no1", "Potency": "2.24 µM (active)"}, {"smiles": "CCOc1ccc(OCC)c(NC(=O)C2CCN(S(=O)(=O)c3c(C)noc3C)CC2)c1", "Potency": "inactive"}, {"smiles": "COc1cccc(-c2ccc3c(c2)N(Cc2ccccc2OC)C(=O)C(C)S3)c1", "note": "(stereo unspecified)", "activity change, negative = inhibition": "-17.7% (inactive)"}, {"smiles": "COc1ccc(CNC(=O)c2ccc(NS(=O)(=O)c3ccc4[nH]c(=O)[nH]c4c3)cc2)cc1OC", "activity change, negative = inhibition": "-5.23% (inactive)"}, {"smiles": "COCCNC(=O)C1CCCN(Cc2ccccc2Cl)CC1", "note": "(stereo unspecified)", "activity change, negative = inhibition": "-2.5% (inactive)"}, {"smiles": "Cc1cc(C)cc(NC(=O)N2CCC(NC(=O)c3ccc(F)cc3)CC2)c1", "activity change, negative = inhibition": "24.4% (inactive)"}, {"smiles": "Cc1ccc(CN2CCN(/N=C/c3ccco3)CC2)c(C)c1", "activity change, negative = inhibition": "-3.91% (inactive)"}, {"smiles": "O=C(c1ccc(Br)o1)N(c1ccccn1)C1CCCCC1", "activity change, negative = inhibition": "-23.6% (inactive)"}, {"smiles": "CC(C)(C)OC(=O)N1CCC(C(=O)Nc2cccc(C(=O)NCCc3ccccc3)c2)CC1", "activity change, negative = inhibition": "8.21% (inactive)"}, {"smiles": "CCN(C(=O)COC(=O)c1sccc1C)c1c(N)n(Cc2ccccc2)c(=O)[nH]c1=O", "activity change, negative = inhibition": "3.44% (inactive)"}, {"smiles": "O=C(CC[C@H]1O[C@@H](n2ccc(=O)[nH]c2=O)[C@H](O)[C@@H]1O)N[C@H](Cc1ccccc1)C(=O)NCCCN1CCCC1=O", "activity change, negative = inhibition": "0% (inactive)"}, {"smiles": "CN(C)c1ccc(CSc2ccccc2)cc1", "Potency": "8.91 µM (active)"}, {"smiles": "O=S(=O)(Nc1cc(S(=O)(=O)N2CCOCC2)ccc1N1CCCC1)c1cccs1", "activity change, negative = inhibition": "21.9% (inactive)"}, {"smiles": "O=C(Nc1ccccc1-c1nnn(CC(=O)N2CCCc3ccccc32)n1)c1cccc(Cl)c1", "activity change, negative = inhibition": "-16.6% (inactive)"}, {"smiles": "CCCCN1C(=O)CCC(C(=O)O)C1c1ccc(OC)cc1", "note": "(stereo unspecified)", "activity change, negative = inhibition": "-2.98% (inactive)"}, {"smiles": "CC(c1ccco1)N(C(=O)COc1ccccc1[N+](=O)[O-])c1ccccn1", "note": "(stereo unspecified)", "activity change, negative = inhibition": "3.66% (inactive)"}, {"smiles": "CC(C)NC(=O)NCCCCCCS(C)=O", "note": "(stereo unspecified)", "activity change, negative = inhibition": "-0.738% (inactive)"}, {"smiles": "COc1nc(N(C)C)nc(N2CC(=O)N(CCNS(=O)(=O)c3ccc(C)cc3)C2=N)n1", "activity change, negative = inhibition": "4.54% (inactive)"}, {"smiles": "NC(=S)Nc1c(Cl)cccc1Cl", "activity change, negative = inhibition": "-3.62% (inactive)"}, {"smiles": "O=C(COC(=O)CNS(=O)(=O)c1ccccc1)NC12CC3CC(CC(C3)C1)C2", "activity change, negative = inhibition": "-5.62% (inactive)"}, {"smiles": "CCC(C)C(=O)Nc1ccccc1N1CCN(c2ccc(F)cc2)CC1", "note": "(stereo unspecified)", "activity change, negative = inhibition": "-27.4% (inactive)"}, {"smiles": "CC1=C(C(=O)Nc2ccccc2)C(c2cccs2)C(C#N)=C(SCC#N)N1", "note": "(stereo unspecified)", "activity change, negative = inhibition": "59.5% (inactive)"}, {"smiles": "COc1cc(Cl)c(C)cc1NC(=O)CSc1nnc(-c2ccco2)n1CC(C)C", "activity change, negative = inhibition": "-19.4% (inactive)"}, {"smiles": "Cc1noc(C)c1S(=O)(=O)N(C)Cc1ccccc1", "activity change, negative = inhibition": "3.84% (inactive)"}, {"smiles": "Cc1ccc(C2=C/C(=C\\c3cccnc3)C(=O)O2)cc1", "activity change, negative = inhibition": "0.0252% (inactive)"}, {"smiles": "Cc1coc(C)c1C(=O)CC1(O)C(=O)N(C)c2ccc(Cl)cc21", "note": "(stereo unspecified)", "activity change, negative = inhibition": "-2.7% (inactive)"}, {"smiles": "COc1ccc(C2CC(c3ccc(Cl)cc3Cl)Nc3nc(N)nn32)cc1OC", "note": "(stereo unspecified)", "activity change, negative = inhibition": "-7.14% (inactive)"}, {"smiles": "Cc1cccc(C)c1NC(=O)CN1C(=O)C(C)Oc2ccccc21", "note": "(stereo unspecified)", "activity change, negative = inhibition": "-12.1% (inactive)"}, {"smiles": "Cc1ccc(S(=O)(=O)N2CCCCC2)cc1NC(=O)CCNC(=O)c1ccccc1", "activity change, negative = inhibition": "2.37% (inactive)"}, {"smiles": "O=C(NC(=O)c1ccc(Cl)c(Cl)c1)OC1CCS(=O)(=O)C1", "note": "(stereo unspecified)", "activity change, negative = inhibition": "0.692% (inactive)"}, {"smiles": "C/C=C/C=C/C(=O)OCC(=O)Nc1ccc(Cl)cc1", "activity change, negative = inhibition": "-15.1% (inactive)"}, {"smiles": "CS(=O)(=O)c1ccc(Cl)c(NC(=O)COC(=O)c2ncc(Cl)c(Cl)c2Cl)c1", "activity change, negative = inhibition": "7.73% (inactive)"}, {"smiles": "Cc1ccc(-c2nn(C(C)(C)C)c3ncnc(N)c23)cc1", "activity change, negative = inhibition": "1.93% (inactive)"}, {"smiles": "Cc1occc1-c1nnc(SCC(=O)NC2CCCCC2)o1", "activity change, negative = inhibition": "-2.44% (inactive)"}, {"smiles": "CCCCC(=O)NNC(=S)NC(=O)C(c1ccccc1)c1ccccc1", "activity change, negative = inhibition": "45.2% (inactive)"}, {"smiles": "C=C1c2c(Cl)ccc(O)c2C(O)=C2C(=O)[C@]3(O)C(O)=C(C(N)=O)C(=O)[C@@H](N(C)C)[C@@H]3[C@@H](O)C12", "note": "(stereo partly specified)", "Potency": "1.41 µM (active)"}, {"smiles": "O=S1(=O)CCN(Cc2ccccc2Cl)CC1", "activity change, negative = inhibition": "-14% (inactive)"}, {"smiles": "COC(=O)c1c(NC(=O)C(=O)N2CCCCC2)sc2c1CC(C)(C)OC2", "activity change, negative = inhibition": "50.7% (inactive)"}, {"smiles": "COc1ccccc1/C=C/C=N/NC(=O)CN1CCN(Cc2ccccc2)CC1", "activity change, negative = inhibition": "2.67% (inactive)"}, {"smiles": "O=C(Nc1cccc(S(=O)(=O)NC2=NCCC2)c1)C1CCCCC1", "activity change, negative = inhibition": "16.3% (inactive)"}, {"smiles": "COC(=O)c1ccc(NC(=O)CSc2nnc(C3CC3)n2C)cc1", "activity change, negative = inhibition": "-1.1% (inactive)"}, {"smiles": "Oc1ccc2ccccc2c1N=Nc1nccs1", "Potency": "28.2 µM (active)"}, {"smiles": "Cc1ccc(CN2CC(C(=O)N3CCN(S(=O)(=O)c4ccccc4)CC3)CC2=O)cc1", "note": "(stereo unspecified)", "activity change, negative = inhibition": "2.11% (inactive)"}, {"smiles": "COc1cccc(N(CC(=O)NC2CCCC2)C(=O)Cn2nnc(-c3ccc(C)cc3)n2)c1", "activity change, negative = inhibition": "-14.7% (inactive)"}, {"smiles": "CCc1ccc(S(=O)(=O)Nc2cc3c(cc2N2CCCCC2)n(C)c(=O)c(=O)n3C)cc1", "activity change, negative = inhibition": "-3.11% (inactive)"}, {"smiles": "O=c1ccc2cc(S(=O)(=O)NCCCc3ccccc3)ccc2[nH]1", "activity change, negative = inhibition": "1.59% (inactive)"}, {"smiles": "CC1CCCN(C(=O)Cn2c(=O)oc3ccccc32)C1", "note": "(stereo unspecified)", "activity change, negative = inhibition": "19.1% (inactive)"}, {"smiles": "CC(C)CC(=O)N1CCN(Cc2ccccc2Br)CC1", "Potency": "20 µM (active)"}]}]}
